According to ChEMBL document CHEMBL4513146, “CO-ADD screening of Karazin Kharkiv National University (Ukraine) compounds”:
Entries with a potency or affinity are not part of this list.

The compounds below were run on Staphylococcus aureus. Conditions: Concentration 32 ug.mL-1;; ASSAY_TEST Inhibition of Bacterial Growth; detection method Absorption (OD600); MEDIA CAMHB; plate type 384well; NBS; CORNING #3640; time 18 hr.
`O=c1c2sccc2n2c(=O)n(Cc3ccccc3F)nc2n1Cc1cccs1` gave an Inhibition of -3.2%.
Work on `Cc1ccc(CNC(=O)CSc2nnc3c4cc(-c5ccc(C)cc5)nn4ccn23)cc1` yielded an Inhibition of 9.17%.
`O=S(=O)(c1ccc2nncn2c1)N(Cc1cc(F)cc(F)c1)c1ccccc1` gave an Inhibition of 0.37%.
For `O=C(CSc1nc2ccccc2n2c(-c3ccccc3)nnc12)Nc1ccc(Br)cc1`, the Inhibition was 12.1%.
Compound `COc1ccccc1CNC(=O)Cn1nc2c(N3CCC(C)CC3)nccn2c1=O` has an Inhibition of 13.11%.
`Cc1ccc(C(=O)C(C)Sc2nnc3c(=O)n(-c4ccc(F)c(F)c4)ccn23)cc1C` (stereo not drawn) was tested, and the Inhibition was 19.73%.
For `Cc1cc(C)c(NC(=O)Cn2nc3ccc(SC(C)(C)C)nn3c2=O)c(C)c1`, the Inhibition was 11.62%.
For `CSc1cccc(NC(=O)Cn2nc3c(Sc4cccc(F)c4)nccn3c2=O)c1`, the Inhibition was 2.75%.
`CCc1ccc(NC(=O)Cn2nc3n(Cc4ccco4)c(=O)c4sccc4n3c2=O)cc1` gave an Inhibition of -4.41%.
For `CCOC(=O)C1CCCN(C(=O)Cn2nc3n(CC(C)C)c(=O)c4sccc4n3c2=O)C1` (stereo not drawn), the Inhibition was -2.49%.
With `COc1cccc(-n2ccn3c(SCc4cccc(Cl)c4)nnc3c2=O)c1` the Inhibition was 12.15%.
In the case of `CCc1nnc2c(S(=O)(=O)N(Cc3ccc(F)cc3)c3cccc(Cl)c3)cccn12`, the Inhibition is reported as 8.4%.
`CN(C(=O)Cn1nc2n(Cc3cccs3)c(=O)c3sccc3n2c1=O)c1ccccc1` gave an Inhibition of -14.76%.
Compound `Cc1ccc(-c2cc3c4nn(CC(=O)N5CCN(c6ccc(F)cc6)CC5)c(=O)n4ccn3n2)cc1C` has an Inhibition of 6.16%.
With `COc1ccc(-n2ccn3c(SCC(=O)N4CCN(c5ccccc5F)CC4)nnc3c2=O)cc1` the Inhibition was 7.08%.
With `COc1cccc(Oc2nccn3c(=O)n(CC(=O)Nc4ccc(C)cc4Cl)nc23)c1` the Inhibition was 10.57%.
`Cc1ccc(-c2ccc3nn(CC(=O)Nc4c(C)cccc4C)c(=O)n3n2)cc1C` gave an Inhibition of -0.95%.
Compound `Cc1nnc2c(=O)n(CC(=O)Nc3ccccc3Br)c3ccccc3n12` has an Inhibition of 16.36%.
For `Cc1cccc(N(Cc2ccccc2F)S(=O)(=O)c2ccc3nncn3c2)c1`, the Inhibition was -3.86%.
Work on `O=C(Cn1nc2ccc(-c3ccccc3)nn2c1=O)NC1CCCCC1` yielded an Inhibition of 8.4%.
With `CCc1ccccc1NC(=O)Cn1nc2n(C)c(=O)c3c(c(-c4ccccc4)cn3C)n2c1=O` the Inhibition was 6.44%.
`COc1ccccc1-n1ccn2c(SCC(=O)N3CCN(c4ccccc4F)CC3)nnc2c1=O` was tested, and the Inhibition was 13.15%.
For `Cc1nnc2ccc(S(=O)(=O)N(Cc3cccc(F)c3)c3cc(F)cc(F)c3)cn12`, the Inhibition was 9.82%.
`CCCCn1c(=O)c2sccc2n2c(=O)n(CC(=O)c3cccc(OC)c3)nc12` was tested, and the Inhibition was 9.41%.
`CC(C)Sc1ccc2nn(CC(=O)Nc3ccccc3F)c(=O)n2n1` was tested, and the Inhibition was -5.65%.
`O=C(CSc1nnc2c(=O)n(-c3ccc(Br)cc3)ccn12)c1c[nH]c2ccccc12` was tested, and the Inhibition was 12.46%.
`COc1ccccc1-n1ccn2c(SCc3ccccc3F)nnc2c1=O` gave an Inhibition of 11.33%.
`CCc1ccc(NC(=O)CSc2nnc3ccc(C(=O)Nc4cccc(F)c4)cn23)cc1` gave an Inhibition of 9.49%.
`COc1ccccc1-n1ccn2c(SCc3ccccc3Cl)nnc2c1=O` was tested, and the Inhibition was 15.04%.
`Cc1nnc2c(=O)n(CC(=O)Nc3ccc(Cl)cc3F)c3ccccc3n12` gave an Inhibition of 7.03%.
`CCc1ccc(N(Cc2ccccc2F)S(=O)(=O)c2cccn3c(C)nnc23)cc1` gave an Inhibition of 15.67%.
Work on `Cc1cccc(NC(=O)Cn2c(=O)c3nnc(C(C)C)n3c3ccccc32)c1` yielded an Inhibition of 1.06%.
With `Cc1cccc(C)c1NC(=O)Cn1nc2c3cc(-c4ccc(Cl)cc4)nn3ccn2c1=O` the Inhibition was -1.34%.
In the case of `Cc1ccc(C)c(Cn2nc3c(=O)n(-c4cccc(Cl)c4C)ccn3c2=O)c1`, the Inhibition is reported as -0.35%.
For `Cc1cccc(N(CC(=O)OC(C)(C)C)S(=O)(=O)c2cccn3c(C)nnc23)c1`, the Inhibition was 5.88%.
With `CCOc1ccc(-n2ccn3c(SCC(=O)Nc4cccc(Cl)c4)nnc3c2=O)cc1` the Inhibition was -0.75%.
Compound `CCCCNC(=O)Cn1nc2n(Cc3ccco3)c(=O)c3sccc3n2c1=O` has an Inhibition of 2.23%.
Work on `COCCCNC(=O)CSc1nnc2c(=O)n(Cc3ccccc3)ccn12` yielded an Inhibition of 7.01%.
Work on `CCOc1ccc(C(=O)CSc2nnc3c(=O)n(-c4ccc(Br)cc4)ccn23)cc1` yielded an Inhibition of 15.75%.

The compounds below were run on Escherichia coli. Conditions: Concentration 32 ug.mL-1;; ASSAY_TEST Inhibition of Bacterial Growth; detection method Absorption (OD600); MEDIA CAMHB; plate type 384well; NBS; CORNING #3640; time 18 hr.
`O=c1c2sccc2n2c(=O)n(Cc3ccccc3F)nc2n1Cc1cccs1` was tested, and the Inhibition was -12.46%.
Work on `Cc1ccc(CNC(=O)CSc2nnc3c4cc(-c5ccc(C)cc5)nn4ccn23)cc1` yielded an Inhibition of 0.59%.
`O=S(=O)(c1ccc2nncn2c1)N(Cc1cc(F)cc(F)c1)c1ccccc1` gave an Inhibition of -13.22%.
For `O=C(CSc1nc2ccccc2n2c(-c3ccccc3)nnc12)Nc1ccc(Br)cc1`, the Inhibition was -0.27%.
Compound `COc1ccccc1CNC(=O)Cn1nc2c(N3CCC(C)CC3)nccn2c1=O` has an Inhibition of -0.77%.
`Cc1ccc(C(=O)C(C)Sc2nnc3c(=O)n(-c4ccc(F)c(F)c4)ccn23)cc1C` (stereo not drawn) was tested, and the Inhibition was 1.41%.
`Cc1cc(C)c(NC(=O)Cn2nc3ccc(SC(C)(C)C)nn3c2=O)c(C)c1` showed an Inhibition of -0.74%.
In the case of `CSc1cccc(NC(=O)Cn2nc3c(Sc4cccc(F)c4)nccn3c2=O)c1`, the Inhibition is reported as -0.46%.
Work on `CCc1ccc(NC(=O)Cn2nc3n(Cc4ccco4)c(=O)c4sccc4n3c2=O)cc1` yielded an Inhibition of -6.35%.
For `CCOC(=O)C1CCCN(C(=O)Cn2nc3n(CC(C)C)c(=O)c4sccc4n3c2=O)C1` (stereo not drawn), the Inhibition was -6.05%.
`COc1cccc(-n2ccn3c(SCc4cccc(Cl)c4)nnc3c2=O)c1` was tested, and the Inhibition was -0.34%.
With `CCc1nnc2c(S(=O)(=O)N(Cc3ccc(F)cc3)c3cccc(Cl)c3)cccn12` the Inhibition was -8.07%.
`CN(C(=O)Cn1nc2n(Cc3cccs3)c(=O)c3sccc3n2c1=O)c1ccccc1` gave an Inhibition of -16.81%.
For `Cc1ccc(-c2cc3c4nn(CC(=O)N5CCN(c6ccc(F)cc6)CC5)c(=O)n4ccn3n2)cc1C`, the Inhibition was 1.43%.
`COc1ccc(-n2ccn3c(SCC(=O)N4CCN(c5ccccc5F)CC4)nnc3c2=O)cc1` showed an Inhibition of -4.94%.
In the case of `COc1cccc(Oc2nccn3c(=O)n(CC(=O)Nc4ccc(C)cc4Cl)nc23)c1`, the Inhibition is reported as -3.8%.
`Cc1ccc(-c2ccc3nn(CC(=O)Nc4c(C)cccc4C)c(=O)n3n2)cc1C` gave an Inhibition of -11.36%.
`Cc1nnc2c(=O)n(CC(=O)Nc3ccccc3Br)c3ccccc3n12` was tested, and the Inhibition was 5.04%.
For `Cc1cccc(N(Cc2ccccc2F)S(=O)(=O)c2ccc3nncn3c2)c1`, the Inhibition was -5.15%.
`O=C(Cn1nc2ccc(-c3ccccc3)nn2c1=O)NC1CCCCC1` showed an Inhibition of -1.26%.
For `CCc1ccccc1NC(=O)Cn1nc2n(C)c(=O)c3c(c(-c4ccccc4)cn3C)n2c1=O`, the Inhibition was -11.71%.
For `COc1ccccc1-n1ccn2c(SCC(=O)N3CCN(c4ccccc4F)CC3)nnc2c1=O`, the Inhibition was -2.51%.
`Cc1nnc2ccc(S(=O)(=O)N(Cc3cccc(F)c3)c3cc(F)cc(F)c3)cn12` gave an Inhibition of -6.06%.
In the case of `CCCCn1c(=O)c2sccc2n2c(=O)n(CC(=O)c3cccc(OC)c3)nc12`, the Inhibition is reported as 0.65%.
`CC(C)Sc1ccc2nn(CC(=O)Nc3ccccc3F)c(=O)n2n1` was tested, and the Inhibition was 3.66%.
With `O=C(CSc1nnc2c(=O)n(-c3ccc(Br)cc3)ccn12)c1c[nH]c2ccccc12` the Inhibition was -2.65%.
`COc1ccccc1-n1ccn2c(SCc3ccccc3F)nnc2c1=O` was tested, and the Inhibition was -2.76%.
With `CCc1ccc(NC(=O)CSc2nnc3ccc(C(=O)Nc4cccc(F)c4)cn23)cc1` the Inhibition was -4.13%.
With `COc1ccccc1-n1ccn2c(SCc3ccccc3Cl)nnc2c1=O` the Inhibition was -4.4%.
`Cc1nnc2c(=O)n(CC(=O)Nc3ccc(Cl)cc3F)c3ccccc3n12` was tested, and the Inhibition was -1.92%.
With `CCc1ccc(N(Cc2ccccc2F)S(=O)(=O)c2cccn3c(C)nnc23)cc1` the Inhibition was -1.05%.
Work on `Cc1cccc(NC(=O)Cn2c(=O)c3nnc(C(C)C)n3c3ccccc32)c1` yielded an Inhibition of -8.16%.
`Cc1cccc(C)c1NC(=O)Cn1nc2c3cc(-c4ccc(Cl)cc4)nn3ccn2c1=O` showed an Inhibition of -1.58%.
`Cc1ccc(C)c(Cn2nc3c(=O)n(-c4cccc(Cl)c4C)ccn3c2=O)c1` gave an Inhibition of -10.27%.
With `Cc1cccc(N(CC(=O)OC(C)(C)C)S(=O)(=O)c2cccn3c(C)nnc23)c1` the Inhibition was -7.68%.
Compound `CCOc1ccc(-n2ccn3c(SCC(=O)Nc4cccc(Cl)c4)nnc3c2=O)cc1` has an Inhibition of 2.43%.
With `CCCCNC(=O)Cn1nc2n(Cc3ccco3)c(=O)c3sccc3n2c1=O` the Inhibition was -5.07%.
Compound `COCCCNC(=O)CSc1nnc2c(=O)n(Cc3ccccc3)ccn12` has an Inhibition of -1.7%.
With `CCOc1ccc(C(=O)CSc2nnc3c(=O)n(-c4ccc(Br)cc4)ccn23)cc1` the Inhibition was -1.32%.
